Laboratory results reported in PubChem BioAssay.
A number with no mark means an inactive call. The rule behind the calls is not given here.

Assay: Pseudomonas biofilm growth suppression – PAO1 strain, BacTiter-Glo luminescence, LB-PBS, primary screen (AID 1144)
Conditions: P. aeruginosa PAO1 biofilm, 12 h, higher = more signal
COC(=O)C(CC#Cc1ccc2c(c1)[C@]1(C(=O)N2)[C@H](c2ccc(OCCO)cc2)N2[C@H](c3ccccc3)[C@H](c3ccccc3)OC(=O)[C@H]2[C@@H]1C(N)=O)C(=O)OC gave a z-score of -0.287.
Molecule COC(=O)C(CC#Cc1ccc2c(c1)[C@]1(C(=O)N2)[C@H](c2ccccc2OCCO)N2[C@H](c3ccccc3)[C@H](c3ccccc3)OC(=O)[C@H]2[C@@H]1C(=O)N1CCN(c2ncccn2)CC1)C(=O)OC has a z-score of -0.321.
For COC(=O)Cn1c(C(=O)N(C)C)cc2c1C[C@H]1CN(C(=O)c3ccccc3)[C@@](Cc3ccccc3)(C(=O)OC)[C@@H]21, the z-score was -0.334.
For COC(=O)[C@@]1(Cc2ccc(OC)cc2)[C@@H]2[C@@H](CC(=O)[C@H]2CC(=O)C(=O)N(C)C)CN1C(=O)c1ccccc1, the z-score was 0.327.
Work on COC(=O)[C@@]1(Cc2ccccc2)[C@H]2c3cc(C(=O)N(C)C)n(Cc4nc5ccccc5[nH]4)c3C[C@H]2CN1C(=O)c1ccccc1 yielded a z-score of -0.142.
Molecule COCCOC(=O)N1C(=O)[C@@]2(c3cc(C#CCCO)ccc31)[C@H](C(=O)N1CCN(c3ncccn3)CC1)[C@H]1C(=O)O[C@H](c3ccccc3)[C@H](c3ccccc3)N1[C@@H]2c1ccc(OCCO)cc1 has a z-score of 0.386.
With C=C(CCCC)/C(=C/C[C@@H](OC(C)=O)c1cccc(OCCO)c1)c1cc(C(=O)OC)ccc1OC the z-score was 0.198.
C=CCOC(=O)[C@H]1[C@@H]2C(=O)O[C@@H](c3ccccc3)[C@@H](c3ccccc3)N2[C@@H](c2ccc(OCCOC(=O)[C@H]3C[C@H]4C(=O)NCC(=O)N4[C@H]3c3cccc(OCCO)c3)cc2)[C@]12C(=O)Nc1ccc(I)cc12 gave a z-score of -0.282.
Work on CCOC(=O)C=C1C[C@@H](c2cccc([N+](=O)[O-])c2)O[C@@H](c2cccc([N+](=O)[O-])c2)O1 yielded a z-score of 0.397.
Work on COc1ccc(C#Cc2ccc3c(c2)[C@]2(C(=O)N3)[C@H](c3ccccc3OCCO)N3[C@H](c4ccccc4)[C@H](c4ccccc4)OC(=O)[C@H]3[C@@H]2C(=O)NC[C@H](O)c2ccccc2)cc1 yielded a z-score of -0.627.
C=CC[C@H](O)c1ccc(O)c2ccccc12 showed a z-score of -0.725.
With Cc1ccc(S[C@]2(C(=O)NCCN3CCOCC3)CC(=O)N(C(C)C)[C@@H]2c2ccc(CO)cc2I)cc1 the z-score was -0.121.
For CN(C)C(=O)[C@]1(CCS(=O)(=O)c2ccccc2)N=C(c2ccc(OCCCO)cc2)O[C@@H]1c1ccccc1CN=[N+]=[N-], the z-score was -0.813.
For C[C@H]1C2[C@H](Cc3ccccc3)NC(=O)[C@]23C(=O)N[C@@H](Cc2ccccc2)C(=O)N2CCC[C@H]2C(=O)NC/C=C/CC/C=C/C3[C@@H]2O[C@]12C (some centres not stated), the z-score was -0.165.
C=CCN1C(=O)[C@]2(O[C@H](CCO)[C@@H]([Si](C)(C)c3ccc(OC)cc3)[C@@H]2C)c2cc(N3C(=O)c4ccccc4Oc4ccccc43)ccc21 gave a z-score of -0.323.
Work on CO[C@H]1O[C@H](CO)[C@@H](OC(=O)Nc2ccccc2)[C@@H]2OC(=O)[C@@H](Cc3ccccc3)C/C=C/C[C@H](Cc3ccccc3)C(=O)O[C@@H]12 yielded a z-score of -0.213.
COC(=O)[C@@]1(Cc2ccc(OC)cc2)[C@H]2c3cc(C(=O)N(C)C)n(Cc4c(CO)[nH]cc(C)c4=O)c3C[C@H]2CN1C(=O)c1ccccc1 gave a z-score of -0.357.
Molecule COc1cccc(C)c1NC(=O)O[C@H]1[C@H](OC(=O)Nc2ccccc2-c2ccccc2)[C@@H](OC(=O)Nc2ccccc2-c2ccccc2)[C@@H](OC)O[C@@H]1CO has a z-score of -0.325.
With CCCNC(=O)[C@@]1(Sc2ccc(C)cc2)CC(=O)N(Cc2cc(C(F)(F)F)cc(C(F)(F)F)c2)[C@@H]1c1ccc(CO)cc1 the z-score was 0.503.
For COC(=O)[C@@]1(Cc2ccc(F)cc2)[C@H]2c3cc(C(=O)N(C)C)n(Cc4ccc(C(F)(F)F)nc4)c3C[C@H]2CN1C(=O)c1ccccc1, the z-score was 0.857.
Molecule COC(=O)[C@@]1(Cc2ccccc2)[C@H]2c3cc(C(=O)N(C)C)n(Cc4ccc(Cl)c(C(F)(F)F)c4)c3C[C@H]2CN1C(=O)c1ccccc1 has a z-score of 0.821.
With CN1C(=O)C2C=CC(C(O)c3ccc(I)cc3)N(N(c3ccccc3)c3ccccc3)C2C1=O (configuration not stated) the z-score was 0.257.
